High-throughput results deposited in PubChem by National Center for Advancing Translational Sciences (NCATS).
HP1b chromo inh = blocks HP1-beta chromodomain binding to methylated histone tails; 0.56% of 390,000 active; P83916; Potency, µM (top dose mostly 114 µM), inactives show top-dose activity change, negative = inhibition, usual class: inhibitors; AlphaScreen HP1-beta / biotin-H3K9me3 peptide binding; also: potency is read from the fitted curve at half-maximal effect; nearly all actives have a fitted effect of over 70% in size
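Compound inhibition of the preformed complex between 50 nM HP1-beta and 50 nM biotinylated H3K9me3 peptide was read by AlphaScreen. Buffer was PBS pH 7.4 with 0.01% Tween-20. Incubations ran 30 min at room temperature, with 10 ug/mL donor/acceptor beads.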
TDP1 block = blocks human tyrosyl-DNA phosphodiesterase 1. Potency, µM (highest dose often 130 µM), for the others: at the top dose activity change, negative = inhibition, most hits filed as inhibitors. Q9NUW8. recombinant TDP1, AlphaScreen DNA substrate cleavage. AID 485290. 0.28% of 350,000 active; also: potency is read from the fitted curve at half-maximal effect; % is scaled to controls: 0 for no effect and ±100 for the full control effect; nearly all actives have a fitted effect of over 40% in size
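Compounds were preincubated with Tdp1 (1 nM final) for 15 min at room temperature before substrate (15 nM final) started a 5 min reaction; beads (10 ug/ml final) were then added for 10 min before AlphaScreen detection.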
Six1-Eya2 inh = Six1/Eya2 interaction inhibition. Q15475+O00167. AlphaScreen GST-Six1/His-Eya2 binding, biochemical; stronger effect = lower value. activity change, % (no concentration beside the values). 0.56% of 360,000 active. AID 651725; in the data active = activity change below about -65%; inconclusive = mostly about -30% to -63%; also: % is scaled to controls: 0 for no effect and ±100 for the full control effect
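Homogeneous AlphaScreen proximity assay pairing GST-Six1 with His-tagged Eya2 (added as 5X mix: 250 nM and 500 nM) in 50 mM Tris pH 8.0, 300 mM NaCl, 1 mM TCEP. Glutathione donor and nickel acceptor beads; 1 h, 37 °C, dark.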
JMJD2A Tudor inh = blocks the human JMJD2A Tudor domain. O75164. AlphaScreen JMJD2A-Tudor / H3K4me3 peptide binding. Potency, µM (series often up to 114 µM), without a hit: at the highest dose activity change, negative = inhibition, most hits filed as inhibitors. 4.4% of 390,000 active; also: potency is read from the fitted curve at half-maximal effect; % is scaled to controls: 0 for no effect and ±100 for the full control effect; nearly all actives have a fitted effect of over 50% in size
Target sequence (O75164 whole entry, looked up, the tested form may be a part): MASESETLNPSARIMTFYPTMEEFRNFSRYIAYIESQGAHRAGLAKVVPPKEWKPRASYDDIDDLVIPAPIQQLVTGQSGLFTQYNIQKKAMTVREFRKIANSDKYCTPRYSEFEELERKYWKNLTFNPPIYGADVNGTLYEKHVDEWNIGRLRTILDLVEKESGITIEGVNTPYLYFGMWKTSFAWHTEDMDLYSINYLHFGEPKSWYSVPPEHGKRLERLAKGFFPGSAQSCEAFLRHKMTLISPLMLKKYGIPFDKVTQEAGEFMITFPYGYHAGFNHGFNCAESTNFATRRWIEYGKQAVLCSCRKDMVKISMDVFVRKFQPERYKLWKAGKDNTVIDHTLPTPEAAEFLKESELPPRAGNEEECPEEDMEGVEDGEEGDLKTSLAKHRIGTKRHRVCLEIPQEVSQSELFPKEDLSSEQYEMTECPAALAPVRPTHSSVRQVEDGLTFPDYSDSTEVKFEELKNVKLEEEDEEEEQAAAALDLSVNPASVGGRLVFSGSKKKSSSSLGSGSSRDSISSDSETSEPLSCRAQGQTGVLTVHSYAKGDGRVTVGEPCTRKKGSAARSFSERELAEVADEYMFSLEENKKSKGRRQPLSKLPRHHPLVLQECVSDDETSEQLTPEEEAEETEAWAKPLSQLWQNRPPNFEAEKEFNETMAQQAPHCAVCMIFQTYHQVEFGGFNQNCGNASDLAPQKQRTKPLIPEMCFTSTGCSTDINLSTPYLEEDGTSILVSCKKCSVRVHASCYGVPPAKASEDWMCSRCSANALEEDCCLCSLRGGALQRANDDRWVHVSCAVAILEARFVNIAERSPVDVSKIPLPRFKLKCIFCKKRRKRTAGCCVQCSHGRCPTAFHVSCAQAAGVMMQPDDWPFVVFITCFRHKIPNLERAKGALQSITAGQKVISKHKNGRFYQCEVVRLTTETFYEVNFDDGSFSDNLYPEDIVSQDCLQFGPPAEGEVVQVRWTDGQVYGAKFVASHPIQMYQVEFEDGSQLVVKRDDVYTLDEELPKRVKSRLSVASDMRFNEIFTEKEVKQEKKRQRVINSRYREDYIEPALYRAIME
BAZ2B block = blocks human BAZ2B; Q9UIF8; Potency, µM (titrated, usually from 114 µM), inactives show at the top dose activity change, negative = inhibition, most hits filed as inhibitors; AlphaScreen BAZ2B-H3K14Ac peptide displacement; 4.4% of 360,000 active; also: potency is read from the fitted curve at half-maximal effect; % is scaled to controls: 0 for no effect and ±100 for the full control effect; nearly all actives have a fitted effect of over 60% in size
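Compounds, titrated to a top concentration of 110 uM, were incubated 30 min at room temperature with preformed BAZ2B/acetyl-K14 H3 peptide complex (50 nM each). Proximity signal was measured by AlphaScreen after 20 min with beads.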
CtBP-E1A blk = CtBP/E1A binding inhibition; 0.49% of 340,000 active; activity change, % (test concentration not listed); AlphaScreen GST-E1A/His-CtBP binding, 1536-well; stronger effect = lower value; in the data active = activity change below about -65%; inconclusive = mostly about -30% to -63%; also: % is scaled to controls: 0 for no effect and ±100 for the full control effect
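Steps: dispense buffer (Tris pH 8.0, NaCl 300 mM, TCEP 1 mM, BSA, Tween 20); add 5X protein mix (GST-E1A, His-CtBP, 125 nM each); pin 23 nL compound; 2 h at 37 °C, dark; add 5X beads (50 ug/mL); 1 h; read.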
* = called active by the depositor; [ ] = dose if it differs, or a comment. Only some compounds are listed: those with a hit (about 5.3% of all), similar ones and a draw of the others. Unless noted, calls follow the shape of the dose curve; as a rule, active = well fitted inhibition curve with a large enough effect; inconclusive = small, poorly fitted or top-dose-only effect; inactive = no such curve, though single readings can be large or run the other way.

What do the screens show for `COc1ccc(O[C@H]2C=C[C@@H](c3ccccc3)O[C@H]2CO/N=C\C[C@@H]2C=C[C@H](OC(C)=O)[C@H](COC(C)=O)O2)cc1`?
TDP1 block: 3%[21 µM]

Results for N#CC(C#N)=CC1=C2OC(c3ccccc3)=CC(c3ccccc3)=C2CCC1 ?
HP1b chromo inh: 2.8µM*; TDP1 block: 4%; Six1-Eya2 inh: -13; JMJD2A Tudor inh: 2.2µM*; BAZ2B block: inconclusive; CtBP-E1A blk: -20

What do the screens show for `CCOc1cc(C2C(C(=O)OC)=C(C)NC3=C2C(=O)c2ccccc23)c(Br)cc1OC` (stereo not drawn)?
HP1b chromo inh: -12%; JMJD2A Tudor inh: -26%; BAZ2B block: -26%

What do the screens show for `OC[C@@H](O)[C@@H](O)CCc1ccccc1`?
TDP1 block: 6%

How did CC(C)CN(CCCNC(=O)c1cc(=O)[nH]c2ccc(S(=O)(=O)N3CCCCCC3)cc12)CC(C)C do in these assays?
HP1b chromo inh: 21%; TDP1 block: 0%; JMJD2A Tudor inh: -15%; BAZ2B block: 2%

Results for CC(C)Cc1ccc(S(=O)(=O)N2CCC(c3ccncc3)CC2)cc1 ?
HP1b chromo inh: 60%; TDP1 block: 7%; JMJD2A Tudor inh: -7%; BAZ2B block: 0%

Results for O=C(NC1c2ccccc2-c2ccccc21)c1ccco1 ?
HP1b chromo inh: -14%; TDP1 block: 3%; Six1-Eya2 inh: 2; JMJD2A Tudor inh: 56µM*; BAZ2B block: 9%; CtBP-E1A blk: 5

How did Cc1cccc(C)c1NC(=O)CN(C)S(=O)(=O)c1ccc2[nH]c3c(c2c1)CCCC3 do in these assays?
HP1b chromo inh: -8%; TDP1 block: 2%; JMJD2A Tudor inh: inconclusive; BAZ2B block: 40µM*

Results for CCOc1ncccc1C(=O)OCC(=O)c1c(N)n(C)c(=O)n(C)c1=O ?
HP1b chromo inh: -2%; TDP1 block: -4%; Six1-Eya2 inh: -11; JMJD2A Tudor inh: -5%; BAZ2B block: 16%; CtBP-E1A blk: -3

What do the screens show for `CC(=O)c1cccc(NS(=O)(=O)c2ccc3[nH]c4c(c3c2)CCCCC4)c1`?
HP1b chromo inh: -21%; TDP1 block: 11%; JMJD2A Tudor inh: inconclusive; BAZ2B block: -37%[57.1 µM]

What do the screens show for `COc1ccc(/C=C2\CN(Cc3ccccc3)C/C(=C\c3ccc(OC)c(O)c3)C2=O)cc1O`?
HP1b chromo inh: inconclusive; TDP1 block: 0%; Six1-Eya2 inh: -2; JMJD2A Tudor inh: inconclusive; BAZ2B block: 40µM*; CtBP-E1A blk: -5

Results for CCOC(=O)c1c(NC(=O)c2cc3nc(-c4ccc(Br)cc4)cc(C(F)(F)F)n3n2)sc(C(C)=O)c1C ?
HP1b chromo inh: -2%; TDP1 block: -4%; JMJD2A Tudor inh: -17%; BAZ2B block: -6%

How did CN1CCN(CC(=O)Nc2nc(-c3c[nH]c4ccccc34)cs2)CC1 do in these assays?
HP1b chromo inh: 12%; TDP1 block: 9%; Six1-Eya2 inh: -13; JMJD2A Tudor inh: -34%; BAZ2B block: inconclusive; CtBP-E1A blk: 0

What do the screens show for `COc1ccc(N/N=C(/C)c2cnnc(-c3ccccc3)n2)cc1`?
HP1b chromo inh: -13%; TDP1 block: 5%; Six1-Eya2 inh: 7; JMJD2A Tudor inh: 79µM*; BAZ2B block: -38%; CtBP-E1A blk: -3

What do the screens show for `CSc1ccc(CCNC(=O)c2ccc3c(c2)nc2n3CCC(C)C2)cc1` (stereo not drawn)?
HP1b chromo inh: 22%[57 µM]; TDP1 block: 11%; JMJD2A Tudor inh: -22%; BAZ2B block: -9%

Results for COc1cc(NC(=O)Cn2c(-c3ccccc3)cc(C(C)=O)c2C)cc(OC)c1 ?
HP1b chromo inh: 23%; TDP1 block: 2%; JMJD2A Tudor inh: -8%; BAZ2B block: -1%

What do the screens show for `CCOC(=O)C1=C(C)N=c2s/c(=C/c3ccc(OCC(=O)O)cc3)c(=O)n2C1c1ccc(F)cc1` (stereo not drawn)?
HP1b chromo inh: -16%; Six1-Eya2 inh: -15; JMJD2A Tudor inh: 79µM*; BAZ2B block: inconclusive; CtBP-E1A blk: -10
